Compounds with a hit are over-represented: about 2.7% of the library has one in this group of screens.
CFTR F508del cor: F508del CFTR correction, initial screen, CFBE line, single point; hit rate 0.36% among 350,000; activity (quench increase), % at 7.58 µM; AID 720511, 2013; CFBE cells, YFP halide quenching; stimulated with forskolin plus potentiator P3; % fluorescence drop versus neutral controls;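 active = mean added fluorescence quench of at least 8% versus neutral control, with both replicates also reaching 8%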;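 note: cells transiently co-express mutant CFTR-F508del with the halide-sensitive YFP; corrector assay measuring rescue of mutant channel to the surface after 24 h compound exposure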
GSIS activator: GLuc luminescence reporter in INS-1E cells, primary screen for activators of glucose-dependent secretion of insulin; hit rate 0.61% among 370,000; activation, % at 16.6 µM; AID 743287, 2014; INS-1E GLuc reporter insulin secretion, 2-3 h;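 active = lowest replicate activation of at least 40%, so every replicate reaches that level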;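 note: 0% = median of neutral control wells and 100% = median of IBMX positive control wells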
MITF TRPM1 HTS: activators of MITF-driven TRPM1 promoter reporter, primary screen, cell-based, SK-MEL-5, luciferase, single point | hit rate 0.75% among 300,000 | SK-MEL-5 TRPM1-promoter luciferase, 24 h; % of positive control, neutral wells = 0 | AID 588334, 2011 | activation, % at 12.5 µM;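 active = mean activation of at least 80% with every replicate also reaching 80%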;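 note: 0% = neutral control wells and 100% = parthenolide positive control wells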
HIV Env fusion: inhibitors of HIV-1 Env-driven cell-cell fusion, primary screen, HeLa-JRFL effector, CEM21 target cells, luciferase; inhibition, % at 12.3 µM; hit rate 1.1% among 360,000; AID 651610, 2012;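 active = mean replicate inhibition score of at least 50 and every replicate individually at or above 50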;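 note: 0% = plate neutral controls and 100% = maraviroc near 300 nM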
Wnt act: Wnt/beta-catenin pathway activators, primary screen, cell-based, plate reader, single point. Wnt/beta-catenin reporter cell assay, activator. activation, % at 9.35 µM. hit rate 1.2% among 300,000; in the data active = activation above about 30%, passing the limit was not always enough;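 note: 0% = neutral control wells and 100% = positive control wells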
* = called active by the depositor; i = inactive; ? = inconclusive; · = no result shown; [ ] = dose if it differs, or a comment.

SMILES | CFTR F508del cor | GSIS activator | MITF TRPM1 HTS | HIV Env fusion | Wnt act
CCN1C(=O)c2ccc(C(=O)Nc3nccs3)cc2C1=O | · | · | 8 | · | -1
COc1ccc(NC(C)=O)cc1S(=O)(=O)Nc1ccccc1C(=O)NCCc1ccccc1 | 0 | 0 | 99* | -38 | 19
Cc1cccc(NC(=O)c2ccc3c(=O)n4c(nc3c2)CCCCC4)n1 | 2 | 17 | 3 | -11 | 35*
CC(=O)NC(c1ccc(Cl)cc1Cl)c1ccc2cccnc2c1O (stereo unspecified) | 10* | · | · | -18 | -1
O=C(Nc1cccnc1N1CCOCC1)c1ccco1 | · | · | 1 | 9 | 41*
C[C@@H]1CN([C@@H](C)CO)C(=O)c2cccc(NC(=O)Nc3ccc(C(F)(F)F)cc3)c2O[C@@H]1CN(C)Cc1ccc(C(=O)Nc2ccccc2N)cc1 | -3 | 13 | · | · | ·
COc1ccc(-c2cc(C(=O)Nc3cc(Cl)ccc3O)no2)cc1 | -1 | 18 | 113* | -31 | 14
O=S(=O)(N[C@@H]1CCCN(Cc2ccc(OCCO)cc2)C1)c1cc(Cl)ccc1Cl | 0 | · | · | -8[16.7 µM] | ·
O=C(NC(=S)Nc1ccccc1Br)c1ccc2c(c1)OCO2 | 1 | 38 | 110* | -34 | 2
COc1cc2c(c(OC)c1OC)-c1ccc(OC)c(=O)cc1C(NC(C)=O)CC2 (stereo unspecified) | 1 | 4 | -65 | -111 | -14
Cc1cc(C)n2nc(-c3ccc(Br)cc3)cc2n1 | 4 | 0 | · | -135 | 45*
COc1ccc(NC(=O)Nc2ccc3c(c2)[C@H]2C[C@@H](CC(=O)N4CCN(C)CC4)O[C@H](CO)[C@H]2O3)cc1 | 3 | 15 | · | 0[16.7 µM] | ·
CCCN1[C@@H]2c3ccc(-c4ccc(OC)cc4)c(=O)n3C[C@@H]2[C@@H](CO)[C@@H]1C(=O)NCC | 0 | 1 | · | · | ·
CC1=CC(C)(C)N(C(=O)c2ccccc2)c2ccc(C)cc21 | · | · | 2 | 94* | ·
CCc1cc(C(=O)NNC(=S)Nc2cccc(C)c2)cs1 | · | · | · | -113 | 39*
O=C(C[C@H]1CC[C@@H]2[C@H](COC[C@H](O)CN2C(=O)Nc2ccccc2)O1)NCCc1ccncc1 | 1 | -3 | · | · | ·
CCc1ccc(C2=NN(S(C)(=O)=O)C(c3cccs3)C2)cc1 (stereo unspecified) | · | · | · | -350 | 44*
CN1CCSc2ccc(C(=O)Nc3ccc(Cl)cc3)cc21 | -1 | 6 | ? | -64 | 37*
CCC(CC)CN1CCN=C1Nc1ccccc1 | 3 | 59* | -1 | -23 | 2
Cc1ccc(/C=N/Nc2ccc(C(=O)O)cc2)o1 | 1 | 2 | 71 | -24 | 9
COc1cccc(S(=O)(=O)Nc2ccc3c(c2)[C@@H]2C[C@H](CC(=O)N[C@@H](C)c4ccccc4)O[C@@H](CO)[C@@H]2O3)c1 | -3 | 1 | · | -12[16.7 µM] | ·
Cc1nnc(SCC(=O)Nc2cc(Cl)ccc2Cl)n1CC1CCCO1 (stereo unspecified) | -2 | 73* | 7 | 8 | -1
Cc1sc2c(c1C)C(=O)NC(c1ccccc1F)N2 (stereo unspecified) | 0 | 11 | 33 | -5 | 32*
C[C@@H]1CN([C@H](C)CO)C(=O)c2cc(NC(=O)Nc3cccc4ccccc34)ccc2O[C@@H]1CN(C)Cc1ccc(C(F)(F)F)cc1 | -2 | -16 | · | 74*[16.7 µM] | ·
COc1ccc(CC(=O)OCN2C(=O)c3ccccc3C2=O)cc1OC | -4 | 62* | 3 | -18 | 10
SMILES | CFTR F508del cor | GSIS activator | MITF TRPM1 HTS | HIV Env fusion | Wnt act
O=C(C[C@H]1CC[C@@H]2[C@H](COC[C@@H](O)CN2S(=O)(=O)c2cccc(F)c2)O1)Nc1ccc(-c2ccccc2)cc1 | 1 | -13 | · | · | ·
CCCNC(=O)C[C@H]1C[C@@H]2c3cc(N(C)C)ccc3O[C@@H]2[C@H](CO)O1 | -1 | 7 | · | · | ·
CCN(CC)S(=O)(=O)c1ccc(NC(=O)C2CC(=O)N(c3ccc4c(c3)OCCO4)C2)cc1 (stereo unspecified) | 15* | -25 | 1 | 7 | -7
C[C@H]1CN([C@@H](C)CO)C(=O)Cc2cc(NC(=O)Nc3ccccc3)ccc2O[C@@H]1CN(C)Cc1ccc(C(=O)O)cc1 | -3 | 4 | · | · | ·
Clc1cccc(-c2ccc(C=Nc3ccc(N4CCOCC4)cc3)o2)c1Cl | 14* | 4 | -1 | 30 | -1
CC(C)NC(=O)N(C)C[C@H]1OCc2ccccc2-c2ccccc2C(=O)N([C@H](C)CO)C[C@@H]1C | · | 14 | · | · | ·
Cc1ccc(-c2nnn(CC(=O)N(CC3CCCO3)C(C(=O)NC3CCCCC3)c3ccc(F)cc3)n2)o1 (stereo unspecified) | · | -17 | -9 | 116* | ·
CCCNS(=O)(=O)c1ccc(NC(=O)c2cccnc2)cc1 | · | 18 | -5 | ? | -6
Cc1ccc(S(=O)(=O)NCc2csc(-c3cccs3)n2)cc1 | 0 | 48* | 4 | -10 | 1
C[C@@H]1CCCCO[C@@H](CN(C)Cc2ccc(C(F)(F)F)cc2)[C@H](C)CN([C@@H](C)CO)C(=O)c2cc(NS(=O)(=O)c3cccs3)ccc2O1 | 0 | -25 | · | 9[16.7 µM] | ·
Cn1cccc1C(=O)OCc1cc(-c2ccco2)on1 | 2 | -8 | 98* | · | 27
CCc1cccc(CC)c1NC(=O)C(NS(=O)(=O)c1cccs1)c1ccccc1 (stereo unspecified) | · | 2 | 7 | -7 | ·
CCC(=O)Nc1cc(-c2nn(C)c(=O)c3ccccc23)ccc1OC | · | · | -18 | -8 | ·
Cc1ccc(S(C)=O)cc1-n1c(=O)n(Cc2ccccc2)c(=O)c2[nH]cnc21 (stereo unspecified) | 1 | 11 | 3 | 1 | 0
CN1CCN(c2nc(-c3ccccc3O)nc3ccccc23)CC1 | 2 | -8 | 6 | -7 | 1
c1ccc(COc2ccc(-c3cc4nc(NCCOc5ccccc5)ccn4n3)cc2)cc1 | 5 | · | · | 43* | -3
CC(=O)N(C)C[C@H]1Oc2ncc(-c3ccccc3C)cc2C(=O)N([C@H](C)CO)C[C@H]1C | 0 | 11 | · | -5[16.7 µM] | ·
CC(/C=C/c1ccc2c(c1)OCO2)=N\NC(=O)c1cccc([N+](=O)[O-])c1 | 4 | -2 | -4 | · | 0
O=C(Cc1ccncc1)NCC[C@H]1CC[C@H](NC(=O)Nc2ccc(F)cc2)[C@H](CO)O1 | -1 | 11 | · | 2[16.7 µM] | ·
COc1cc2sc3ccc(C#CC4(O)CCCCC4)cc3c(=O)c2cc1OC | 4 | 5 | 38 | i | -1
C[C@H]1CN([C@@H](C)CO)C(=O)Cc2cc(NS(=O)(=O)c3ccccc3)ccc2O[C@H]1CN(C)S(C)(=O)=O | 0 | 6 | · | -13[16.7 µM] | ·

Bioassay records (PubChem)
